In ChEMBL document CHEMBL3988442, “University of Dundee, Small-Polar-MMV Screening Library” (2021):

How the values were obtained:
[1] = target: T1, Aspartate--tRNA(Asp/Asn) ligase (Mycobacterium tuberculosis (strain ATCC 25618 / H37Rv)) (UniProt P9WFW3); experiment: Assay for Asp RNA synthetase-1 from Mycobacterium tuberculosis; assay type: functional; design: scale not given: direction of the effect not stated beside the values; details: 30 µM; further: in the data most compounds retested in dose-response had high values
T1 sequence (whole entry): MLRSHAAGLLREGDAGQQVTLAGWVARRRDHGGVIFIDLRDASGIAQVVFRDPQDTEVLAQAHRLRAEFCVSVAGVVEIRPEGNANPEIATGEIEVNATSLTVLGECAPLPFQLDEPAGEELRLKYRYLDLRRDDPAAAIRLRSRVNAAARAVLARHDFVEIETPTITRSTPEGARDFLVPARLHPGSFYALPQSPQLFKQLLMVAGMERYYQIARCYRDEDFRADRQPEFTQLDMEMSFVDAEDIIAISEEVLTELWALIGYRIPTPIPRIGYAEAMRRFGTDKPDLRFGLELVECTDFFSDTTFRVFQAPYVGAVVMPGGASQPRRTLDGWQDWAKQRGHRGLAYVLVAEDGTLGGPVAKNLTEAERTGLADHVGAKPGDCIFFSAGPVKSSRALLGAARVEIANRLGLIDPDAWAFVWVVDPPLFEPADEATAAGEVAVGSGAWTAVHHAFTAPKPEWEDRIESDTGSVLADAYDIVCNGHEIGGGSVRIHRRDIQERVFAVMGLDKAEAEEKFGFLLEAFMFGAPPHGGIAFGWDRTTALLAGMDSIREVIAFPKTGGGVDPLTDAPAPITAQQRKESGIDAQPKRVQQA

[2] = target: Shiga toxin 2 (Escherichia coli O157:H7) (UniProt P09385+P09386); experiment: E. coli 0.157:H7 Shiga Toxin SOP - stx2 screening assay; assay type: functional; design: scale not given: direction of the effect not stated beside the values; details: 30 µM

Row | SMILES | Percent Effect [1] [%] | Percent Effect [2] [%]
1 | CCOc1ccccc1C(=O)NS(=O)(=O)c1ccc2c(c1)OCCCO2 | -0.534 | 19.9
2 | Cc1ccoc1C(=O)N1CCO[C@H]2[C@H](OCCN(C)C)CC[C@@H]21 | -1.25 | -12.2
3 | O=C(NCC(=O)N1CCCCC1)c1ccoc1 | 6.71 | -16.3
4 | CCn1ncnc1C1CC(=O)NCc2nc3ccccn3c21 (stereo unspecified) | -2.72 | 2.83
5 | COc1cccc(CCC2CCCN(C(=O)C3=NN(C)C(=O)CC3)C2)c1 (stereo unspecified) | 1.75 | -7.25
6 | CN(C)CCO[C@H]1CN(Cc2cccc(C#N)c2)[C@@H]2COC[C@H]12 | 1.95 | -21.2
7 | CN(C)C1CCN(C(=O)NCc2ccc(Cn3cncn3)cc2)CC1 | -3.07 | -19.9
8 | CCc1cc(C(F)(F)F)c2c(C)nn(CC(=O)O)c2n1 | -5.37 | 14.6
9 | Cn1cc(C(=O)CC2CCCN2C(=O)c2n[nH]c3ccccc23)cn1 (stereo unspecified) | -3.71 | 0.49
10 | O=C1CC(c2ccccc2)c2c(n3ccsc3nc2=O)N1 (stereo unspecified) | -1.74 | -13.6
11 | Cc1ccccc1C(=O)N1CCOC2(CNCCOC2)C1 (stereo unspecified) | -0.279 | -0.428
12 | CCOc1ccc(CN(C)C(=O)NC(C)c2nncn2C)cc1 (stereo unspecified) | 0.975 | -14.2
13 | COc1cc(CN(C)C(=O)Nc2cc(C)on2)ccc1SC | 2.27 | -8.55
14 | CCN1CCn2c(C)cnc2C12CCN(C(=O)CC(C)C)CC2 | 1.31 | -0.923
15 | Cn1cccc1C(=O)N1CCC2(CC1)CN(c1cncnc1)C(=O)CO2 | -4.72 | -1.71
16 | COc1ncccc1NC(=O)NC1CCOc2ccccc21 (stereo unspecified) | -3.76 | -5.5
17 | CCN(Cc1ccc2c(c1)OCCO2)C(=O)NCc1cc[nH]n1 | 3.66 | 27.9
18 | Cc1nc(CN2C(=O)COC3(CCN(Cc4nccs4)CC3)C2C)cs1 (stereo unspecified) | -2.21 | -29.4
19 | Cc1ncsc1C(=O)NC1CCN(CCC(N)=O)CC1 | -2.4 | 13.9
20 | O=C1CO[C@@H]2CN(S(=O)(=O)c3ccccc3)C[C@H]2N1CC1CC1 | 5.5 | -3.47
21 | CC(C)c1nc2c(n1C)CCN(CC(=O)Nc1nccs1)C2 | -1.5 | 26
22 | Cn1cccc1C(=O)N1CCCN(CCCc2ccccc2)CC1 | 0.0912 | -20.8
23 | CC(C)N(C)CCCNC(=O)c1cnc(-c2ccccc2)nc1 | 3.09 | -37.7
24 | Cc1cnc(CN2CCCC2c2noc(C)n2)cn1 (stereo unspecified) | 0.514 | 4.6
25 | COc1nccc(N2CCN(Cc3ccc(C)cc3)C(=O)C2)c1C#N | 3.98 | -64.8
26 | Cc1noc(CN2Cc3ccccc3CC2c2nnc(C)o2)n1 (stereo unspecified) | -2.54 | -7.76
27 | CCc1nc2n(n1)CC(NCC(=O)Nc1cc(C)on1)CC2 (stereo unspecified) | -3.4 | 3.33
28 | Cc1cc(C(=O)NCc2ccnc(N3CCN(C)CC3)c2)c(C)s1 | -3.03 | -30.4
